# Experimental data reported in PubChem BioAssay (Tox21).
# Results filed as inconclusive are left out. Values without a mark were called inactive. Activity calls are given as the source filed them. The call rests on the fitted dose curve; in most records, active means well fitted cell-killing curve with a large enough effect in the repeat runs; inconclusive means weak or mixed curves, or effect the other way; inactive means flat fitted curve, though single readings scatter.
# Test: qHTS RealTime-Glo MT Cell Viability Assay in HEK293 cells - 40 hour (AID 1224874); further: nearly all actives have a fitted effect of over 50% in size
# Details: RealTime-Glo luminescence; max response: stronger effect = lower value
# Description: U.S. Tox21 Program National Center for Advancing Translational Sciences [NCATS] NIH Chemical Genomics Center [NCGC] U.S. Environmental Protection Agency [EPA] National Institutes of Environmental Health Sciences [NIEHS] National Toxicology Program [NTP] U.S. Food and Drug Administration [FDA] Tox21 Assay Overview: Measure of cell viability is critical in the cell-base assay. Analysis of cell viability is necessary for the characterization of cell responses to cytotoxic drugs and environmental stress. A RealTime-Glo MT Cell Viability Assay to monitor cell viability in real time of continues cell culture during 40 hours of compound treatment was used to screen Tox21 10K library compounds in Hek293 cells. The RealTime-Glo MT Cell Viability Assay is a nonlytic, homogeneous, bioluminescent method to measure cell viability in real time using a simple, plate-based method. The assay involves adding NanoLuc luciferase and a cell-permeant prosubstrate to cells in culture. Viable cells reduce the proprietary prosubstrate to generate a substrate for NanoLuc luciferase. This substrate diffuses from cells into the surrounding culture medium, where it is rapidly used by the NanoLuc Enzyme to produce a luminescent signal. The signal correlates with the number of viable cells, making the assay well suited for cytotoxicity studies.
# Tox21 Assay Protocol Summary: The mixture of Hek293 cell suspension and reagents were dispensed at 600cells/6 ul/well in 1536-well tissue culture treated black solid bottom plates using a Multidrop dispenser. After the assay plates were incubated at a 37 C/5% CO2 incubator for 5 hours, 23 nL of compounds dissolved in DMSO, positive and negative controls was transferred to the assay plate by a pintool work station. The plates were incubated at 37 C for 40 hours. The luminescence intensity were measured at 0h, 8h, 16h, 24h, 32h and 40h time points using ViewLux plate reader during compound treatment.
# On the % scale 0 is the no-effect control and ±100 the full control effect; potency means the concentration at half of the fitted maximal effect.
Compound,max response,Potency
CC(CN=Cc1ccccc1O)N=Cc1ccccc1O (stereo not given),0.376%,–
CNc1ccccc1,4.77%,–
Cc1cccc(C)c1NC(=O)CN1CCCC1,8.7%,–
CCC(C(=O)O)c1ccc(N2Cc3ccccc3C2=O)cc1 (stereo not given),-1.19%,–
O=C(NC1CCN(CCc2c[nH]c3ccccc23)CC1)c1ccccc1,–,9.52 µM (active)
C=CC(=O)OCCCCCCCCCC,12.1%,–
O=P(c1ccccc1)(c1ccccc1)c1ccccc1,-19%,–
Cc1c(-c2cccnc2)c2ccccc2n1CCCCC(=O)O,2.18%,–
OCCOc1cccc(OCCO)c1,12.3%,–
O=C(O)c1cccnc1Nc1cccc(C(F)(F)F)c1,-4.24%,–
O=c1[nH]nc(-c2ccc([N+](=O)[O-])o2)o1,-1.91%,–
Cc1c(Cl)cccc1[N+](=O)[O-],-7.04%,–
Cc1cc(N)n(-c2ccccc2)n1,-5.72%,–
Clc1cccc(C(c2ccc3nc[nH]c3c2)n2ccnc2)c1 (stereo not given),-17.1%,–
CC1(C)CC(=O)CC(C)(C)N1,0.817%,–
N#C[C@@H]1CC(F)(F)CN1C(=O)CNC1CC2CCC(C1)N2c1ncccn1 (stereo not given in full),1.88%,–
CC(C)(Cc1c[nH]c2ccccc12)NCC(O)COc1ccccc1C#N (stereo not given),–,19 µM (active)
COc1ccc(C(=O)Nc2ccccc2)cc1[N+](=O)[O-],–,24.7 µM (active)
CCC(CC)C(=O)O,15%,–
CC/C=C\CCO,15.9%,–

Compound,max response,Potency
Cc1cc(C)c(C)c(O)c1,0.904%,–
CCc1cnc(C(=O)O)c(C(=O)O)c1,5.23%,–
CCCCOc1ccc(N)cc1,0.387%,–
CCCCCCCCCCCCSC#N,0.323%,–
COC=O,19.4%,–
O=[N+]([O-])c1ccccc1CCO,16.6%,–
O=C(O)c1c2ccccc2cc2ccccc12,–,38.8 µM (active)
SCCOCCOCCS,-3.19%,–
CCCC1CCCC(=O)O1 (stereo not given),0.877%,–
CC(Cc1ccccc1)(NC(=O)CN)c1ccccc1 (stereo not given),-3.14%,–
O=C(c1ccco1)N1CCNCC1,3.57%,–
Nc1nc(Cl)nc2c1ncn2[C@H]1C[C@H](O)[C@@H](CO)O1,-25.7%,–
CCCCOC(=O)CC#N,7.32%,–
NC(=O)c1ccccc1C(N)=O,–,31 µM (active)
CCC(C)C1N=C(C)C(C)S1 (stereo not given),6.11%,–
COc1ccc(/C=C/S(=O)(=O)NC(=O)c2ccc(C)cc2Cl)cc1,-7.95%,–
CC(C)(C(=O)O)c1ccc(C(O)CCCN2CCC(C(O)(c3ccccc3)c3ccccc3)CC2)cc1 (stereo not given),1.75%,–
CC(C)C/C=C(\C=O)c1ccccc1,10%,–
CCCCOC(=O)C(C)Oc1ccc(Oc2ccc(C(F)(F)F)cn2)cc1 (stereo not given),-1.23%,–
CCOc1ccc(NC(C)=O)cc1N,3.81%,–
